Measurements from paper PMC7862700, “An all-to-all approach to the identification of sequence-specific readers for epigenetic DNA modifications on cytosine”.

Columns and labels:
Test in all cases: DAPPL (digital affinity profiling via proximity ligation, sequencing); 10 mM Tris-HCl pH 7.5, 50 mM NaCl, 1 mM DTT, 4% glycerol, room temperature, 30 min; GST-TFs on glutathione beads, 16-mer random dsDNA library, 0.1% formaldehyde crosslink after washing; high values mean tight binding
Details in all cases: protein: recombinant; tags: N-terminal GST; dsDNA, one strand shown
[1] = target: T1, FLI1 (Homo sapiens, UniProt Q01543 1-452)
T1 sequence: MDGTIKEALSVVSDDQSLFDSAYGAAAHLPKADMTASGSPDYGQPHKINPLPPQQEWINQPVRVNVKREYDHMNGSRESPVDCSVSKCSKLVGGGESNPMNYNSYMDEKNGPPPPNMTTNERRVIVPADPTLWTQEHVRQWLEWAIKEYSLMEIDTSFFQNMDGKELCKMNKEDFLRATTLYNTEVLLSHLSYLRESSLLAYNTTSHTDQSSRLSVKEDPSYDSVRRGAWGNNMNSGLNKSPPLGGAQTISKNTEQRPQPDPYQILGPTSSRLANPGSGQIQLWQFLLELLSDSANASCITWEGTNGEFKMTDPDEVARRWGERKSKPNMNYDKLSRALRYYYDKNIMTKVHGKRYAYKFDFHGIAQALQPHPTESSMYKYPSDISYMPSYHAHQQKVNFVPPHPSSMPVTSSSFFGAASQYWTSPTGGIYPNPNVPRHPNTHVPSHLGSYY
Summary of the method: (§1)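 Human transcription factors were made in yeast as GST fusions, captured on glutathione beads and barcoded with DNA. With a tag-only sample included, the pool was incubated with 200 nmole of a random double-stranded 16-mer DNA library in Tris/NaCl/DTT/glycerol buffer at room temperature for 30 min, then crosslinked with 0.1% formaldehyde after washing, ligated by proximity, amplified and sequenced. For binding signal, each hexamer's read frequency for a factor is divided by its frequency for the tag-only sample.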

[2] = target: T2, ELK1 (Homo sapiens, UniProt P19419 1-428)
T2 sequence: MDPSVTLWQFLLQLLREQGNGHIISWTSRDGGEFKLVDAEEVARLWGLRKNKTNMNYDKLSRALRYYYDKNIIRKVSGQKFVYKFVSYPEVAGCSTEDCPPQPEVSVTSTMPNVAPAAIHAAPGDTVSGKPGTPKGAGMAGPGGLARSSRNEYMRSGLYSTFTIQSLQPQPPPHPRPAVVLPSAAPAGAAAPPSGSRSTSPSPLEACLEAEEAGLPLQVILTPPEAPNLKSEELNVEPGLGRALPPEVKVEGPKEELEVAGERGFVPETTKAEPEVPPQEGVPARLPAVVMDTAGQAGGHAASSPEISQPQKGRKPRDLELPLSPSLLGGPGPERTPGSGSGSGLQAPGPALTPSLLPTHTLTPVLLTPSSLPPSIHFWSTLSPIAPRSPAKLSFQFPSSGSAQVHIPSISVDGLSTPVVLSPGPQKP
Summary of the method: as §1

[3] = target: T3, GABPA (Homo sapiens, UniProt Q06546 1-454)
T3 sequence: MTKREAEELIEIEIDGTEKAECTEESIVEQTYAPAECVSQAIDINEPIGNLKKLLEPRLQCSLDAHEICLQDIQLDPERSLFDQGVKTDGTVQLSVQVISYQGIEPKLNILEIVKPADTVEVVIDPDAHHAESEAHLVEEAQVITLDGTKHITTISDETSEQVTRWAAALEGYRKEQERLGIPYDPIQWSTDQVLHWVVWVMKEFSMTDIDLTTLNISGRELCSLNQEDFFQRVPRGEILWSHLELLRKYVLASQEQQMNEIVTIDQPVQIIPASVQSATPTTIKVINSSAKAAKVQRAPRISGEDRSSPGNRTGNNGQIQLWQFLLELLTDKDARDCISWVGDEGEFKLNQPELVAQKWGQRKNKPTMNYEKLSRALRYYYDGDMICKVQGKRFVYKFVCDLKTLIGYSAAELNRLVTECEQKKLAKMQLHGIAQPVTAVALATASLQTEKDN
Summary of the method: as §1

[4] = target: T4, ERG (Homo sapiens, UniProt P11308 1-479)
T4 sequence: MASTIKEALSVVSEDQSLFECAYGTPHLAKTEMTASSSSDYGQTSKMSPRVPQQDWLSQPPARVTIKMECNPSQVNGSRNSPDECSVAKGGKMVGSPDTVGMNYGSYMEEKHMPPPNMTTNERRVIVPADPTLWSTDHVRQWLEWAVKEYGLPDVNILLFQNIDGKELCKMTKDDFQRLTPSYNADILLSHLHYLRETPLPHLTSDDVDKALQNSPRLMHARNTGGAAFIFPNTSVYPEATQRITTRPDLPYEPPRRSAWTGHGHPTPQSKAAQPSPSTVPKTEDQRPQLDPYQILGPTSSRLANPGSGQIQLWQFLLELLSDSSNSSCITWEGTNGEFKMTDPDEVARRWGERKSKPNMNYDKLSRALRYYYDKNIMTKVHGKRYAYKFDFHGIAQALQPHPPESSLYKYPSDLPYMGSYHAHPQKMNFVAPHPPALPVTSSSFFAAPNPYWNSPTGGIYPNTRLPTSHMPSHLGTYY
Summary of the method: as §1

[5] = target: ELF1 (Homo sapiens, UniProt P32519 1-619)
Summary of the method: as §1

[6] = target: T5, EHF (Homo sapiens, UniProt Q9NZC4 1-300)
T5 sequence: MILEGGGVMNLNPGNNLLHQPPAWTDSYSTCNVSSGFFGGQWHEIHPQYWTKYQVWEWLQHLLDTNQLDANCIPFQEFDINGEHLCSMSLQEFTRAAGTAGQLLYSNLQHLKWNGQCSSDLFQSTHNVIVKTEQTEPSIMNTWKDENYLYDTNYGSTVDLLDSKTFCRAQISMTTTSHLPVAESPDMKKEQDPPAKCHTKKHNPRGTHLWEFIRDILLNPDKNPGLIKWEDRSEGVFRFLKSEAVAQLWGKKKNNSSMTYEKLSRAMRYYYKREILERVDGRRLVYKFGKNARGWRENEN
Summary of the method: as §1

[7] = target: SPI1 (Homo sapiens, UniProt P17947 1-270)
Summary of the method: as §1

[8] = target: SPIB (Homo sapiens, UniProt Q01892 1-262)
Summary of the method: as §1

[9] = target: T6, ELK3 (Homo sapiens, UniProt P41970 1-407)
T6 sequence: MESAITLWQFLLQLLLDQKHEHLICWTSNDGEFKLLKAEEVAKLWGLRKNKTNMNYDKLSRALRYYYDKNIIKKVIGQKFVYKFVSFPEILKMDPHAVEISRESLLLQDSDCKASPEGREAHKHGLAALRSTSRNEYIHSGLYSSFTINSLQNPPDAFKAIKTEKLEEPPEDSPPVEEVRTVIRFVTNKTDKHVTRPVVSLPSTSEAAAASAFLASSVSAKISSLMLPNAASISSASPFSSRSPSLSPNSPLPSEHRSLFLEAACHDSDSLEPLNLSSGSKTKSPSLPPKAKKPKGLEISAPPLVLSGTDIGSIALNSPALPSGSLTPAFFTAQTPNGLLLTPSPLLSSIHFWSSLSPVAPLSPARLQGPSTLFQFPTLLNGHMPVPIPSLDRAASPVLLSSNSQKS
Summary of the method: as §1

[10] = target: ETV5 (Homo sapiens, UniProt P41161 1-510)
Summary of the method: as §1

[11] = target: T7, SPIC (Homo sapiens, UniProt Q8N5J4 1-248)
T7 sequence: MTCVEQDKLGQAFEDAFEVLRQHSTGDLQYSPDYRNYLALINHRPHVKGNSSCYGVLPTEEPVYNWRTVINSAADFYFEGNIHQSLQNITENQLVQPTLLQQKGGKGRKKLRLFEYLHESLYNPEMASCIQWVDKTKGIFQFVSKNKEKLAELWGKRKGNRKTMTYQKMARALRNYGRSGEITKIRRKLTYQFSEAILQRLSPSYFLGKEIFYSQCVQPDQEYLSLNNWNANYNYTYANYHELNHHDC
Summary of the method: as §1

[12] = target: ELF4 (Homo sapiens, UniProt Q99607 1-663)
Summary of the method: as §1

[13] = target: T8, ELK4 (Homo sapiens, UniProt P28324-2 1-405)
T8 sequence: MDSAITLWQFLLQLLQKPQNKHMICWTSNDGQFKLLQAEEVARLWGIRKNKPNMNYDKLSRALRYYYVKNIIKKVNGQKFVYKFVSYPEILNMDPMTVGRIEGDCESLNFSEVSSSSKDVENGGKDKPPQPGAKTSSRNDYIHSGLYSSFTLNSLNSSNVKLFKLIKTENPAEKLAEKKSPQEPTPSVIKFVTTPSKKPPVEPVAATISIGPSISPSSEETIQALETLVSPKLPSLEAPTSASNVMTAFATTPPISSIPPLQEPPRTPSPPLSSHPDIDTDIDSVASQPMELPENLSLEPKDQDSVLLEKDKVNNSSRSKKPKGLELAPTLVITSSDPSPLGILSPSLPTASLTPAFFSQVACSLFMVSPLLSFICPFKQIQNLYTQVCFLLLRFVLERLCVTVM
Summary of the method: as §1

[14] = target: T9, ETV2 (Homo sapiens, UniProt O00321 1-342)
T9 sequence: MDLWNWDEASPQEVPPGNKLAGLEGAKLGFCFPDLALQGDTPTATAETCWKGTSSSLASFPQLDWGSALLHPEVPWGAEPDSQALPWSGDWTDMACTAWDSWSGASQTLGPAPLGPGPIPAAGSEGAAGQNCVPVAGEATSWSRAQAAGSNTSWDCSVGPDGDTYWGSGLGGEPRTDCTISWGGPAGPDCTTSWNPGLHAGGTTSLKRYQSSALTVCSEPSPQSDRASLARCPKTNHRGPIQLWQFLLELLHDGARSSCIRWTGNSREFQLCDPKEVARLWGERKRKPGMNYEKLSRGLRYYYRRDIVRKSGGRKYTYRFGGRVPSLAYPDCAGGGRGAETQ
Summary of the method: as §1

[15] = target: T10, ELF3 (Homo sapiens, UniProt P78545 1-371)
T10 sequence: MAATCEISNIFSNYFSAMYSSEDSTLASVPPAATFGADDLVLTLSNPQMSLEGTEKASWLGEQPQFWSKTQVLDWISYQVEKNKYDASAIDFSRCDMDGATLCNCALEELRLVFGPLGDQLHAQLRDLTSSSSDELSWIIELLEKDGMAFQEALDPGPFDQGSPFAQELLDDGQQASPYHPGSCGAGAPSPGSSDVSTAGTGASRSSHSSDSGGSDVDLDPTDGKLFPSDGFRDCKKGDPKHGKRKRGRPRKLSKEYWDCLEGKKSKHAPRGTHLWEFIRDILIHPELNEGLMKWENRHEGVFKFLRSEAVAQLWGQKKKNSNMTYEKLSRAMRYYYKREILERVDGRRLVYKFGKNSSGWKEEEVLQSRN
Summary of the method: as §1

[16] = target: ETV1 (Homo sapiens, UniProt P50549 1-477)
Summary of the method: as §1

[17] = target: T11, FEV (Homo sapiens, UniProt Q99581 1-238)
T11 sequence: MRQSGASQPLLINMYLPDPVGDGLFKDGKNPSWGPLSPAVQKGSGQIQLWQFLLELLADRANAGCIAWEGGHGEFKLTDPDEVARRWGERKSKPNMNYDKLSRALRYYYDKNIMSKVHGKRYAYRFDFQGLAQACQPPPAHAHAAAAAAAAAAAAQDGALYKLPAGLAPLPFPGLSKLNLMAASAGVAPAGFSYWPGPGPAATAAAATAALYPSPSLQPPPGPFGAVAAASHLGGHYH
Summary of the method: as §1

Sequence of ELF4 (Q99607 whole entry): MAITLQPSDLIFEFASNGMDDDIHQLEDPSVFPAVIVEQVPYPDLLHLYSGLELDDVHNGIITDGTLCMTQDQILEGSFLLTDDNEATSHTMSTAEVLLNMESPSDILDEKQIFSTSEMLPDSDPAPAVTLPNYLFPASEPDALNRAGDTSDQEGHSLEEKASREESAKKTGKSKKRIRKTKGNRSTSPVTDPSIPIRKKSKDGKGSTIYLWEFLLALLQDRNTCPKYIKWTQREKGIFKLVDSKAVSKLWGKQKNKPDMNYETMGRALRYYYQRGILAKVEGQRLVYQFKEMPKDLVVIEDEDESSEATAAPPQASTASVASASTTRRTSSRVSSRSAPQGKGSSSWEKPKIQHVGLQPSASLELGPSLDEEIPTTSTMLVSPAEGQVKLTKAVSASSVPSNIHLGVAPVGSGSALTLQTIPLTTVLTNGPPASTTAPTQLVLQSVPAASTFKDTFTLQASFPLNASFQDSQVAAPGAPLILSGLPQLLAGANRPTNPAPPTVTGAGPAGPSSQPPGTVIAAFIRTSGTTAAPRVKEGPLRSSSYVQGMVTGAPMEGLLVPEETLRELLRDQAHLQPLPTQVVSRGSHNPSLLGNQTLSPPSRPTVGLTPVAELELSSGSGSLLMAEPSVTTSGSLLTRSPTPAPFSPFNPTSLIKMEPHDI
Sequence of SPIB (Q01892 whole entry): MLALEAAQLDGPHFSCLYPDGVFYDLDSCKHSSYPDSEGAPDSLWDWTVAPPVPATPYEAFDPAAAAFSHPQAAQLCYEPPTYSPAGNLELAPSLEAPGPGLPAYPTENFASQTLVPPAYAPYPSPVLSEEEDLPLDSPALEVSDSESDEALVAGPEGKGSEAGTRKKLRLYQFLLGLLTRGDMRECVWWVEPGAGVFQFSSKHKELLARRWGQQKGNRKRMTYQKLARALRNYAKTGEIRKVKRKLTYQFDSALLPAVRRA
Sequence of ETV1 (P50549 whole entry): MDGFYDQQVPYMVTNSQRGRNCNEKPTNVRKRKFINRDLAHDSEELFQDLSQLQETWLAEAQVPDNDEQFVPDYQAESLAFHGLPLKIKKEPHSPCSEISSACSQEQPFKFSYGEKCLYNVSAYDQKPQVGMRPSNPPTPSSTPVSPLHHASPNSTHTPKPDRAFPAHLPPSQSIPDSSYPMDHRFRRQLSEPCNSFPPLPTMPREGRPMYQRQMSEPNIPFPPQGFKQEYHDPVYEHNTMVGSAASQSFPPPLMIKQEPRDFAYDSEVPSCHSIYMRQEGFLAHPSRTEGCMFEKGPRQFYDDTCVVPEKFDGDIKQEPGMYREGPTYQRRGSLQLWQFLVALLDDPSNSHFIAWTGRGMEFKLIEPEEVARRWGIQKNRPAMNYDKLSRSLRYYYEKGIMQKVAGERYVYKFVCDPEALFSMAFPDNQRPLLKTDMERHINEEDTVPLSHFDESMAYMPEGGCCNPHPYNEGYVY
Sequence of ELF1 (P32519 whole entry): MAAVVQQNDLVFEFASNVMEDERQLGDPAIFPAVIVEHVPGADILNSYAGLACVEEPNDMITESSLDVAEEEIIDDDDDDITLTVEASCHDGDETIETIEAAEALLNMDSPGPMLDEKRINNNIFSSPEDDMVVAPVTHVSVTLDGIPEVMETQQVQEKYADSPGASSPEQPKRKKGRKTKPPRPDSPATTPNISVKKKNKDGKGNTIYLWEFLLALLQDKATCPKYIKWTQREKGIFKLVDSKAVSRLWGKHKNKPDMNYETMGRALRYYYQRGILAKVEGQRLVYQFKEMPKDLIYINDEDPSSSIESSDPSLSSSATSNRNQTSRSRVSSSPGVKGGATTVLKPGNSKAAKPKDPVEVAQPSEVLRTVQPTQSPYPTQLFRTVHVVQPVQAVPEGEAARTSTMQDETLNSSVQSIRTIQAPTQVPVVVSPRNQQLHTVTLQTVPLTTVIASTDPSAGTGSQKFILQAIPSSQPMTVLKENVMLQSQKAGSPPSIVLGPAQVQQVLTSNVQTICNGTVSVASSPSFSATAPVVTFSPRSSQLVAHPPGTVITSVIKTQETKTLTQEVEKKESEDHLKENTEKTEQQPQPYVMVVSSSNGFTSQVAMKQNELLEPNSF
Sequence of ETV5 (P41161 whole entry): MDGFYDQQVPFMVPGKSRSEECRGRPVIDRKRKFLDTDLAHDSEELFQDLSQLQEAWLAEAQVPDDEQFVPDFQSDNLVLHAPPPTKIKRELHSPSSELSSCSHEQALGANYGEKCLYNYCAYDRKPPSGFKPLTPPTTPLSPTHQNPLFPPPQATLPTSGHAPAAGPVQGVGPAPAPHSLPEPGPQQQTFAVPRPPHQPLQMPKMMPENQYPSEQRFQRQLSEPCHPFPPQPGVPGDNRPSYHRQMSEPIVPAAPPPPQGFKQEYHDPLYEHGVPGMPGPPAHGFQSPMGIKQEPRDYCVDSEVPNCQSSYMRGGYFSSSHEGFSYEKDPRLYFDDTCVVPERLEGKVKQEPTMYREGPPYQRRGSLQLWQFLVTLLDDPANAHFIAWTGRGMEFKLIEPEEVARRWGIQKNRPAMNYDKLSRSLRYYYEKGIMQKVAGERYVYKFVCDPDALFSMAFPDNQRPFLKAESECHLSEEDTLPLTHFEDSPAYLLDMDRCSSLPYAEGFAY

CGACGC
binding signal [1]: 1.11 fold enrichment (6-mer frequency, TF over GST control) | binding signal [2]: 1.11 fold enrichment (6-mer frequency, TF over GST control) | binding signal [3]: 1.04 fold enrichment (6-mer frequency, TF over GST control) | binding signal [4]: 1.05 fold enrichment (6-mer frequency, TF over GST control) | binding signal [5]: 1.16 fold enrichment (6-mer frequency, TF over GST control) | binding signal [6]: 1.06 fold enrichment (6-mer frequency, TF over GST control) | binding signal [7]: 1.06 fold enrichment (6-mer frequency, TF over GST control) | binding signal [8]: 1.08 fold enrichment (6-mer frequency, TF over GST control) | binding signal [9]: 1.01 fold enrichment (6-mer frequency, TF over GST control) | binding signal [10]: 1.07 fold enrichment (6-mer frequency, TF over GST control) | binding signal [11]: 1.09 fold enrichment (6-mer frequency, TF over GST control) | binding signal [12]: 1.09 fold enrichment (6-mer frequency, TF over GST control) | binding signal [13]: 1.07 fold enrichment (6-mer frequency, TF over GST control) | binding signal [14]: 1.16 fold enrichment (6-mer frequency, TF over GST control) | binding signal [15]: 1.28 fold enrichment (6-mer frequency, TF over GST control) | binding signal [16]: 1.01 fold enrichment (6-mer frequency, TF over GST control)

GTCCTT
binding signal [1]: 1.16 fold enrichment (6-mer frequency, TF over GST control) | binding signal [2]: 1.2 fold enrichment (6-mer frequency, TF over GST control) | binding signal [3]: 1.28 fold enrichment (6-mer frequency, TF over GST control) | binding signal [4]: 1.22 fold enrichment (6-mer frequency, TF over GST control) | binding signal [5]: 1.26 fold enrichment (6-mer frequency, TF over GST control) | binding signal [6]: 1.28 fold enrichment (6-mer frequency, TF over GST control) | binding signal [7]: 1.29 fold enrichment (6-mer frequency, TF over GST control) | binding signal [8]: 1.34 fold enrichment (6-mer frequency, TF over GST control) | binding signal [9]: 1.25 fold enrichment (6-mer frequency, TF over GST control) | binding signal [17]: 1.29 fold enrichment (6-mer frequency, TF over GST control) | binding signal [10]: 1.19 fold enrichment (6-mer frequency, TF over GST control) | binding signal [11]: 1.23 fold enrichment (6-mer frequency, TF over GST control) | binding signal [12]: 1.21 fold enrichment (6-mer frequency, TF over GST control) | binding signal [13]: 1.15 fold enrichment (6-mer frequency, TF over GST control) | binding signal [14]: 1.31 fold enrichment (6-mer frequency, TF over GST control) | binding signal [15]: 1.16 fold enrichment (6-mer frequency, TF over GST control) | binding signal [16]: 1.13 fold enrichment (6-mer frequency, TF over GST control)
